Laboratory results reported in PubChem BioAssay (NCI).
Compounds without any hit were thinned out: in the full panel of roughly 83,000, 20% have a hit.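 In brief: 96-well plates, 48 h treatment, single concentration, percent growth endpoint.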 The source made the active and inactive calls. The calls were made as follows: active = growth percent below 10; inactive = the rest.

Assays:
Assay in all cases: NCI-60 one-dose screen, 48 h (100 = growth as untreated, 0 = no growth, -100 = all killed)
Conditions in all cases: 10 µM unless noted
[1] = system: NCI-H23 lung
[2] = system: NCI-H226 lung
[3] = system: NCI-H322M lung
[4] = system: HOP-62 NSCLC
[5] = system: NCI-H460 lung
[6] = system: HOP-92 NSCLC
[7] = system: NCI-H522 lung
[8] = system: A549/ATCC NSCLC
[9] = system: 786-0 renal
[10] = system: COLO 205 colon
[11] = system: DU-145 prostate
[12] = system: K-562 leukemia
[13] = system: MALME-3M melanoma
[14] = system: MDA-MB-231 breast
[15] = system: RXF 393 renal
[16] = system: SF-268 CNS
[17] = system: SF-295 CNS
[18] = system: SF-539 CNS
[19] = system: UACC-257 melanoma
[20] = system: M14 melanoma

Measured: growth

CCN(CC)c1ccc(/C=N\NC(=O)c2cccc(Nc3ccnc(C(F)(F)F)c3)c2)c(O)c1
inactive: [1] 39.5% | [3] 33% | [4] 29.5% | [6] 20.6% | [7] 41.5% | [8] 31.3% | [11] 23.1% | [12] 92.3% | [13] 24.4% | [14] 13.6% | [16] 10.3% | [17] 16.8% | [19] 27.3% | [20] 21.2%
active: [2] -3.12% | [5] 1.17% | [9] 5.84% | [10] -0.627% | [15] -1.92% | [18] -38.9%

COc1ccc(/C=C/C(=O)c2cc3c(N)c(C(=O)Nc4ccc(OC)cc4)sc3nc2C)cc1
active: [5] -6.51% | [7] -29.6% | [10] -47.7% | [15] -14.4% | [18] -25.5%
inactive: [1] 32.7% | [2] 49.4% | [3] 36.4% | [4] 49.2% | [6] 97.7% | [8] 13.5% | [9] 27.7% | [11] 17.5% | [12] 17.9% | [13] 49.1% | [14] 24.7% | [16] 39.5% | [17] 11.6% | [19] 55.3% | [20] 10.2%

COc1ccc(C(c2cc(OC)c(OC)c(OC)c2)N2CCCC2)cc1 (stereo not given)
inactive: [1] 85.3% | [2] 87.6% | [3] 87.5% | [4] 79.5% | [5] 84.3% | [6] 85.5% | [7] 58.5% | [8] 77.7% | [9] 93.4% | [10] 71.2% | [11] 103% | [12] 25.3% | [13] 85.3% | [14] 80.8% | [15] 103% | [16] 84.3% | [17] 69.7% | [18] 95.7% | [19] 74.6% | [20] 60.1%

CN1CCN(Cc2ccc(NC(=O)c3cncc(C#Cc4cnn5ccccc45)c3)cc2C(F)(F)F)CC1
active: [1] -43.9% | [2] -11.6% | [3] -2.81% | [4] -15.4% | [5] -22.5% | [6] -7.15% | [7] -14.7% | [8] 4.64% | [9] 4.29% | [10] -33.6% | [11] 4.16% | [12] 1.13% | [13] -61.3% | [14] -7.64% | [15] -44.8% | [16] -32.8% | [18] -58.4% | [20] -39.6%
inactive: [17] 20.7% | [19] 11%

N#Cc1c(Nc2ccc(F)cc2)n[nH]c1-c1cccs1
inactive: [1] 85.2% | [2] 88.9% | [3] 102% | [4] 110% | [5] 107% | [6] 87.5% | [7] 97.1% | [8] 115% | [9] 98.3% | [10] 128% | [11] 113% | [12] 99.2% | [13] 108% | [14] 89.5% | [15] 112% | [16] 98% | [17] 97.7% | [18] 98.8% | [19] 120% | [20] 104%

COc1ccc(OC)c(-c2cn3nc(-c4c[nH]c5ccc(Br)cc45)sc3n2)c1
active: [5] -32.4% | [7] 8.67% | [12] 5.98% | [14] 9.49% | [18] -12.8%
inactive: [1] 25% | [2] 89.9% | [3] 50.6% | [4] 60.9% | [6] 46.5% | [8] 14.5% | [9] 49.3% | [10] 29.8% | [11] 29.3% | [13] 52.2% | [15] 67.8% | [16] 18.3% | [17] 54.1% | [19] 84.9% | [20] 12.7%

O[C@@H](c1cc(C(F)(F)F)nc2c(C(F)(F)F)cccc12)[C@H]1CCCCN1
inactive: [1] 81.5% | [2] 94.6% | [3] 71.5% | [4] 56.1% | [5] 35.6% | [6] 12.3% | [7] 40% | [8] 66% | [9] 46.3% | [10] 67.9% | [11] 65.8% | [12] 15.8% | [13] 99% | [14] 14.5% | [15] 55.2% | [16] 54.7% | [17] 95.7% | [18] 85.6% | [19] 65.5% | [20] 71.6%

CN1CCN(CCCOC(=O)c2c3c(n4ccccc24)C(=O)c2ncccc2C3=O)CC1
active: [1] -30.6% | [4] -34.9% | [5] -15.1% | [7] -87.1% | [8] -47.9% | [9] 1.4% | [10] -93.2% | [11] -66.5% | [12] -30.4% | [13] -59.7% | [15] -2.1% | [16] 5.69% | [17] -5.73% | [18] -13.1% | [19] -34.2% | [20] -86.1%
inactive: [2] 15.7% | [3] 28.5% | [6] 14.8% | [14] 20%

O=C1NC(=O)c2c1c1c3ccccc3[nH]c1c1oc3cc(Br)ccc3c21
inactive: [1] 76.2% | [2] 58.9% | [3] 75.7% | [4] 65.9% | [5] 36.8% | [6] 87.9% | [7] 50.6% | [8] 84.7% | [9] 81.7% | [10] 72.3% | [11] 90.2% | [12] 55% | [13] 87% | [14] 80.5% | [15] 88.1% | [16] 76.4% | [17] 52.8% | [18] 96.9% | [19] 96.4% | [20] 65.8%

COc1ccc(Cn2cc(C(=O)N=Nc3c(O)[nH]c4c(Cl)cccc34)nn2)cc1
inactive: [1] 99.3% | [2] 102% | [3] 101% | [4] 110% | [5] 99.7% | [6] 105% | [7] 84% | [8] 102% | [9] 106% | [10] 114% | [11] 105% | [12] 89.2% | [13] 99.7% | [14] 98.5% | [15] 109% | [16] 94.7% | [17] 109% | [18] 108% | [19] 92.9% | [20] 106%

COc1cc(OC)cc(C2C(C#N)=C(N)Oc3c2ccc2ccc(O)cc32)c1 (stereo not given)
inactive: [1] 14.9% | [2] 38.2% | [3] 30.9% | [4] 23.3% | [6] 13.4% | [9] 12.7% | [11] 10.9% | [13] 39.3% | [14] 10.9% | [15] 24.1% | [16] 15.9% | [17] 22.9% | [19] 69.4%
active: [5] 3.85% | [7] 1.5% | [8] 6.38% | [10] -42% | [12] 6.22% | [18] -9% | [20] 5.6%

COc1cc2cc(Oc3ccc(NC(=O)Nc4ccccc4)cc3)c(C)nc2cc1OCCN1CCCCC1
inactive: [1] 96.5% | [2] 99.8% | [3] 114% | [4] 94.9% | [5] 33% | [6] 55.7% | [7] 106% | [8] 78.6% | [9] 68.3% | [10] 69.3% | [11] 89.6% | [14] 85.7% | [15] 53.5% | [16] 83.5% | [17] 100% | [19] 84%
active: [12] -45.6% | [13] -75% | [18] -80.4% | [20] -90.1%

COc1ncc2cc1NS(=O)(=O)c1cccc(c1)C(=O)NCC1=CC=C(S1)c1ncnc3c1SC2=C3C
inactive: [1] 10.6% | [14] 10.9%
active: [2] -30.4% | [3] -65.4% | [4] 4.4% | [5] 2.61% | [6] -17.5% | [7] 4.2% | [8] 1.4% | [9] -23.8% | [10] -35.5% | [11] 9.14% | [12] 4.66% | [13] -39.2% | [15] -62.8% | [16] 0.0661% | [17] -21.6% | [18] -55.3% | [19] -1.33% | [20] -43.9%

COC(=O)/C=C1/SC(=Nc2cccc(Cl)c2)N(CCc2c[nH]c3ccc(O)cc23)C1=O
inactive: [1] 51.1% | [2] 81.3% | [3] 98.6% | [4] 15.4% | [5] 37% | [6] 40.7% | [7] 11% | [8] 78.9% | [9] 19.1% | [10] 90.3% | [11] 14.4% | [13] 42.6% | [14] 29.1% | [15] 10.7% | [16] 25.3% | [17] 64.2% | [19] 31.9% | [20] 13%
active: [12] 5.71% | [18] 0.787%

CCNC(=O)Oc1ccc(/C(=C(/C)Cc2ccc(OC)cc2)c2ccc(OCCN3CCCCCC3)cc2)cc1
active: [12] 5.8%
inactive: [1] 75.9% | [2] 96.2% | [3] 95.5% | [4] 84.4% | [5] 30.6% | [6] 40.8% | [7] 54.2% | [8] 54.9% | [9] 72% | [10] 28.7% | [11] 92.2% | [13] 109% | [14] 64.1% | [15] 68.3% | [16] 74.5% | [17] 88.4% | [18] 96.4% | [19] 76.7% | [20] 68.3%
